Molecules are shown by their SMILES. Compounds without any hit were thinned out: in the full panel of roughly 83,000, 20% have a hit.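 48-hour exposure, single concentration, 96-well plates; percent growth endpoint where 0 means no net growth. Active: below 10.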 Activity calls are given as the source filed them.

Drawing on PubChem BioAssay (NCI), this text covers growth for 38 compounds.

In one experiment the test system is SK-MEL-2 melanoma. In words: NCI-60 one-dose screen, 48 h (100 = growth as untreated, 0 = no growth, -100 = all killed). To be noted: 10 µM unless noted.
On to `N=C1N=C(SCc2nc3ccccc3[nH]2)NC(=O)/C1=C/c1ccc(Cl)cc1`, for which the growth is 105% (inactive).

For `COc1ccc(-c2c(Nn3cnnn3)no[n+]2[O-])cc1`, the growth was 82.5% (inactive).

As for `CN(C)c1nc(NCCNS(=O)(=O)c2ccc(C(=O)/C=C/c3ccc(F)cc3)cc2)nc(Nc2ccc(F)cc2)n1`, the growth was -90.2% (active).

`N/C(=N\c1nc2ccccc2s1)NC(=O)Nc1ccc(Cl)cc1Cl`: the growth is -49.9% (active).

The subject of the next experiment is EKVX NSCLC. Described as above. To be noted: 10 µM unless noted.
Consider `CCCCSc1nc(Nc2ccc(S(N)(=O)=O)cc2)c(C#N)c(-c2ccc(Cl)cc2)n1`, for which the growth is 34.7% (inactive).

Regarding `COc1cc(-c2cc(-c3cccc(OCC(=O)O)c3)[nH]c(=O)c2C#N)cc(OC)c1OC`, the growth is 91.8% (inactive).

In the case of `NS(=O)(=O)c1ccc(-n2cc(-c3cccc(NC(=O)c4cc(N5CCOCC5)cc(C(F)(F)F)c4)c3)nn2)cc1`, the growth is 70.5% (inactive).

Consider `COc1cc(-c2ccc(/C=N/NC(=O)c3[nH]c4ccc(Br)cc4c3-c3ccccc3)o2)cc(OC)c1OC`, for which the growth was 65.7% (inactive).

For the compound `COc1ccc(C2=NN(c3ccccc3)C(c3ccc(OCc4ccccc4)c(OC)c3)C2)cc1OC` (configuration not stated), the growth was 93% (inactive).

`CC(C)(C)OC(=O)/C=C/c1cccc2c1C(=O)NC(C)(c1cc3cc(Cl)ccc3oc1=O)N2` (configuration not stated): the growth was 36.2% (inactive).

Take `O=C(Nc1ccccc1)N1CCN(c2cc(-c3cn(-c4ccccc4)nc3-c3cccc(O)c3)ccn2)CC1`: the growth is 77.1% (inactive).

Regarding `COc1ccc(NC(=O)Cn2c3c(sc2=O)[C@H]2[C@@H](O)[C@@H](O)[C@H](O)[C@@H]2CS3)cc1`, the growth was 97.4% (inactive).

`N#Cc1c(-c2ccccc2Cl)cc(-c2c[nH]c3ccccc23)[nH]c1=O`: the growth is 68.1% (inactive).

Consider `COc1ccc(C(=O)/C=C/c2cccc(Cl)c2Cl)cc1S(N)(=O)=O`, for which the growth was 0.538% (active).

Take `CNC(=O)c1cccc(NC(=O)c2ccc3c(c2)nnn3/C(C#N)=C/c2ccccn2)c1`: the growth is -30.5% (active).

With `COc1c(F)ccc(C(=O)Nc2ccc3nc(NC(=O)C4CCCN(S(=O)(=O)c5ccc(C#N)cc5)C4)sc3c2)c1F` (configuration not stated), the growth is 96.2% (inactive).

Regarding `O=C(Cn1c2c(sc1=O)[C@H]1[C@@H](O)[C@@H](O)[C@H](O)[C@@H]1CS2)N1CCOCC1`, the growth is 100% (inactive).

Regarding `Nc1nc(-c2ccccc2)c(N=Nc2ccc([N+](=O)[O-])cc2Cl)s1`, the growth is 89.2% (inactive).

Consider `C=Cn1cc(C(=O)O)c(=O)c2cc(F)c(N3CCN(c4nccc(-c5nccs5)n4)CC3)cc21`, for which the growth is -24.2% (active).

For `C/C(=N\N=C1/C(=O)Nc2ccc(Cl)cc21)c1ccc2c(c1)Nc1ccccc1S2`, the growth is 12.6% (inactive).

Take `CC1=C(C(=O)c2ccccc2)C(c2cccc3ccccc23)n2c(nc3ccccc32)N1` (configuration not stated): the growth was 58.4% (inactive).

Regarding `C#C[C@]1(O)CC[C@H]2[C@@H]3CC=C4c5sc(-c6ccc(O)c(O)c6)nc5CC[C@]4(C)[C@H]3CC[C@@]21C`, the growth was -74.4% (active).

Consider `NS(=O)(=O)c1ccc(-n2cc(-c3cccc(NC(=O)c4cc(Cl)cc(Cl)c4)c3)nn2)cc1`, for which the growth was 88.8% (inactive).

As for `COc1ccc(-c2nnc3ccc(N/N=C/c4ccc(C)cc4)nn23)cc1`, the growth was 68.2% (inactive).

For the compound `O=C(Nc1ccc(C(F)(F)F)cc1)Nc1ccc2oc(=O)ccc2c1`, the growth is 12.2% (inactive).

On to `O=c1[nH]c(=O)c2c(-c3cc4ccccc4oc3=O)ccnc2[nH]1`, for which the growth is 103% (inactive).

With `CC1(C)CC[C@]2(C(=O)O)CC[C@]3(C)C(=CCC4[C@@]5(C)C[C@@H](O)[C@@H]6OC(c7ccccc7Br)OC[C@@]6(C)C5CC[C@]43C)C2C1` (some centres not stated), the growth is 18.4% (inactive).

With `COc1cc(-c2nc3ccc(C)cc3[nH]2)ccc1OCc1nnc(-c2ccc(Br)cc2)o1`, the growth is 42.7% (inactive).

As for `Clc1cccc(N/N=C/c2c[nH]c3ccc(Br)cc23)n1`, the growth was 33.9% (inactive).

In the case of `Cn1cc(-c2cc3nc(-c4cn(C)c5ncccc45)cc(N)n3n2)c2cc(Cl)ccc21`, the growth is -38.5% (active).

With `Cn1cc(-c2nnc(N)nc2-c2c[nH]c3ccccc23)c2cccnc21`, the growth is 62.3% (inactive).

As to `Cc1ccc([C@H]2C(C(=O)c3ccc(Cl)cc3)C3(N[C@@H]2c2ccccc2)C(=O)Nc2ccccc23)cc1` (some centres not stated), the growth was 29.6% (inactive).

Take `O=C(Cn1nc(-c2ccccc2)ccc1=O)N/N=C/c1ccc(N2CCOCC2)cc1`: the growth is 95.3% (inactive).

Turning to `COc1cc2c(c(OC)c1OC)C(=O)CC(c1cccc(NC(=O)c3cccc([N+](=O)[O-])c3)c1)O2` (configuration not stated), the growth was 60.6% (inactive).

On to `COc1ccc2[nH]cc(-c3nnc(N)nc3-c3c[nH]c4ncc(Br)cc34)c2c1`, for which the growth was 82.6% (inactive).

With `CC(C)c1ccc2c(N)c(C(=O)Nc3ccc(C(F)(F)F)cn3)sc2n1`, the growth is 26.4% (inactive).

Consider `C=C1CC[C@@H]2[C@]3(C)COC(c4ccco4)O[C@@H]3CC[C@@]2(C)[C@@H]1C/C=C1/C(=O)OCC1OC(C)=O` (some centres not stated), for which the growth is 89.3% (inactive).

As for `CCN(CC)c1ccc(/C=N/Nc2nc(-c3ccc(Br)cc3)cs2)c(O)c1`, the growth was 90.9% (inactive).

For `N=C1N=C(SCc2nc3ccccc3[nH]2)NC(=O)/C1=C/c1ccc(Cl)cc1`, the growth is 106% (inactive).

With `COc1ccc(-c2c(Nn3cnnn3)no[n+]2[O-])cc1`, the growth is 53.7% (inactive).

For `CN(C)c1nc(NCCNS(=O)(=O)c2ccc(C(=O)/C=C/c3ccc(F)cc3)cc2)nc(Nc2ccc(F)cc2)n1`, the growth is -49% (active).

With `N/C(=N\c1nc2ccccc2s1)NC(=O)Nc1ccc(Cl)cc1Cl`, the growth is -42.5% (active).
